Bioassay records: PubChem, National Center for Advancing Translational Sciences (NCATS)
POLB inh: inhibitors of human DNA polymerase beta; P06746; Pol beta primer extension/strand displacement, fluorescence kinetic; Potency, µM (series often up to 114 µM), hits mostly inhibitors; actives 1.3% (n = 340,000); AID 485314
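Enzyme-only controls used 10 nM Pol beta; buffer lacking enzyme served as negative control. Compound preincubated 15 min, then 50 nM substrate added; 0 and 10 min reads at room temperature.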
Pol eta inh-1: blocks human DNA polymerase eta activity | recombinant Pol eta, fluorescent DNA replication assay | Potency, µM (series often up to 114 µM), actives largely listed as inhibitors | actives 1.2% (n = 390,000)
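Fluorescent replication assay: 50 nM final substrate added after a 15 min room-temperature compound preincubation with 10 nM enzyme. Signal taken at 0 min and again at 10 min.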
PI5P4K alpha inh: inhibitors of human PI5P4K alpha | actives 1.2% (n = 330,000) | P48426 | AID 652105 | max response, % | PI5P4Kalpha enzyme, ADP-Glo luminescence, 60 min; stronger effect = lower value; active = max response of -50% or lower; inconclusive = between -30% and -50%; inactive = -30% or higher; note: value at the top dose of about 77 µM
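Controls without substrate or without enzyme flank wells where PI5P4Kalpha converts substrate using 5 microM ATP (final). Incubation lasts 60 minutes at room temperature; ADP formed is read by ADP-Glo luminescence.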
Pol kappa inh-1: DNA polymerase kappa (human) inhibition | Q9UBT6 | purified Pol kappa, fluorescent DNA synthesis assay, 10 min | Potency, µM (series often up to 107 µM), actives largely listed as inhibitors | AID 588579 | actives 0.53% (n = 400,000)
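Readout: fluorescence, taken kinetically at 0 and 10 min. Conditions: 10 nM Pol kappa, 15 min RT compound preincubation, 50 nM substrate final. Controls: enzyme-free buffer wells.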
FEN1 inhibitor: blocks human flap endonuclease 1; P39748; Recombinant FEN1 flap cleavage, fluorescence, 15 min; Potency, µM (top dose mostly 114 µM), usual class: inhibitors; actives 0.35% (n = 390,000); note: nearly all actives have a fitted effect of over 65% in size
Target sequence (P39748 whole entry, looked up): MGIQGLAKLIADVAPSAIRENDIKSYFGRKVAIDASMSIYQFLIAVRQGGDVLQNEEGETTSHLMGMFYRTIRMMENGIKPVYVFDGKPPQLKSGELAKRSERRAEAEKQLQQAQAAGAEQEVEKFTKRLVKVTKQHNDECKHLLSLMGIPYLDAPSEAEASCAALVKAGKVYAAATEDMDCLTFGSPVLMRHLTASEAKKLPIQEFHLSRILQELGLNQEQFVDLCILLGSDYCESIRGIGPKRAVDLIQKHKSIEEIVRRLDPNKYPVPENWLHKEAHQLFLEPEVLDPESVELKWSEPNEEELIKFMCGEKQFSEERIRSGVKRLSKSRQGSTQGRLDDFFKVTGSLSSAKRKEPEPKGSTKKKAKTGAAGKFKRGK
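Quantitative HTS format: each compound was titrated, incubated with 10 nM nuclease for 15 min at room temperature, then challenged with flap substrate at 50 nM final. Signal change over 15 min gave concentration–effect curves.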
POLI inh: inhibitors of human DNA polymerase iota; actives 1% (n = 390,000); Potency, µM (top dose mostly 115 µM), most hits filed as inhibitors; Q9UNA4; Pol iota fluorescent replication assay, 10 min
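Fluorescent replication assay read twice, at 0 min and 10 min after adding 50 nM (final) substrate. Enzyme (10 nM) and compounds were first incubated 15 min at room temperature; enzyme-free buffer wells were negative controls.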
GALK inh confirm: galactokinase (human) inhibition, confirmation; purified GALK, Kinase-Glo ATP depletion luminescence; Potency, µM (doses to about 115 µM), actives largely listed as inhibitors; shares compounds with Pol eta inh-1; AID 2015; actives 70% (n = 150)
Redox cycling: generates H2O2 by redox cycling, flagging GALK artifacts. shares compounds with Pol eta inh-1. Phenol red-HRP H2O2 redox cycling, absorbance 600 nm. Potency, µM (doses to about 115 µM), usual class: inhibitors. actives 40% (n = 150). AID 2035
HEK293 tox: reduces HEK-293 cell viability in GALK counter-screen | shares compounds with Pol eta inh-1 | HEK-293 viability, ATP luminescence (CellTiter-Glo), 24/48 h | Potency, µM (doses to about 46.1 µM), most hits filed as inhibitors | actives 10% (n = 170)
Pol kappa inh-2: confirmation of human DNA polymerase kappa inhibitors. shares compounds with Pol eta inh-1. purified Pol-kappa, fluorescent strand-displacement substrate. Potency, µM, most hits filed as inhibitors. actives 76% (n = 920)
Pol eta inh-2: Pol eta (human) inhibition, cherry-pick confirmation | shares compounds with Pol eta inh-1 | actives 64% (n = 2,600) | Potency, µM, hits mostly inhibitors | AID 720502 | Pol eta primer extension, TAMRA/BHQ fluorescence, 10 min
Hits are given with their value; – = inactive; ? = inconclusive; · = no result shown. An excerpt weighted towards active compounds, which were near 2.8% of everything screened. Unless noted, calls come from the whole dose curve; as a rule, active = well fitted curve in the direction sought with a large enough effect; inconclusive = small, poorly fitted or top-dose-only effect, or another doubt; inactive = no such curve, though single readings can be large; an effect the other way counts as inactive or inconclusive.

SMILES	POLB inh	Pol eta inh-1	PI5P4K alpha inh	Pol kappa inh-1	FEN1 inhibitor	POLI inh	Pol eta inh-2	others
C/C=C/COC(=O)c1[nH]c2c(c1C)C(=O)CC(c1ccco1)C2 (stereo unspecified)	22µM	22µM	–	79µM	–	?	?
CN1/C(=C\C=O)C(C)(C)c2ccccc21	–	–	–	–	–	–	·
O=C(Cc1ccc(Br)cc1)N/N=C/c1ccc(-c2cccc(C(=O)O)c2)o1	?	22µM	?	?	–	–	30
Cc1ccc(-c2cc(C(=O)N3CC(C)CC(C)C3)c3ccccc3n2)o1 (stereo unspecified)	39.8µM	79.4µM	?	?	–	–	75.7
Cc1ccc(S(=O)(=O)Nc2ccc3c(c2)c(C(=O)OC(C)C)c(C)n3S(=O)(=O)c2ccc(C)cc2)cc1	?	–	·	–	–	–	·
O=c1cc(-c2cccc(F)c2)[nH]c2cc(F)ccc12	·	·	·	–	·	·	·
Cc1ccc(C2C=C(c3ccccc3)Nc3nc(NS(=O)(=O)c4ccc(C)cc4)nn32)cc1 (stereo unspecified)	–	?	·	–	–	–	·	Pol kappa inh-2=?
COc1ccc(NC(=O)/C(C#N)=C\c2ccc(-c3cc(C(=O)O)ccc3C)o2)cc1	22µM	20µM	?	?	–	?	43	Pol kappa inh-2=47
COc1ccc2c(c1)Oc1nc(-c3ccc(C)cc3)nc(SCC(=O)Nc3cccc(C(=O)O)c3)c1C2	·	·	·	·	·	·	·	Pol kappa inh-2=29.9
O=C(c1ccco1)c1coc2c1cc(O)c1ccccc12	–	–	–	–	–	–	·
Nc1nnc(CC(=O)N/N=C/c2ccc(-c3cccc(C(=O)O)c3)o2)s1	–	18µM	-57	25µM	?	11µM	60
Cc1ccc(C)c(CN2C(=O)CSc3ccc(C(=O)NCCN4CCOCC4)cc32)c1	–	–	–	–	–	–	·	GALK inh confirm=–;Redox cycling=–;HEK293 tox=–
CN1c2ccccc2C(=O)N2CCc3c([nH]c4ccccc34)C21 (stereo unspecified)	·	·	·	–	–	–	·
O=C(O)c1ccc(N/N=C/c2cc3ccccc3nc2Cl)cc1	–	44.7µM	–	–	?	–	?
COc1ccccc1-n1c(C)cc(/C=C2\C(=N)N3N=C(CC(=O)N4CCOCC4)SC3=NC2=O)c1C	–	–	–	–	–	–	·
O=C(NCc1ccco1)c1c[nH]c2ccc(S(=O)(=O)Nc3ccc(F)cc3F)cc2c1=O	?	50.1µM	·	–	–	?	·	Pol kappa inh-2=?
COc1ccc(-n2c(=O)c(-c3cn(C)c4ccccc34)nc3cncnc32)cc1	·	·	·	–	·	·	·
Cc1cc(=O)[nH]c2cc(N)ccc12	·	·	·	–	–	–	·
COc1cc(CC(=O)OCC(=O)NCc2ccco2)cc(OC)c1OC	·	50.1µM	–	–	–	?	?
COC(=O)c1sccc1NC(=O)Nc1ccc(C)cc1	–	–	–	–	–	–	·
O=C1NN(c2cccc(Br)c2)C(=O)/C1=C/c1ccc(-c2cc([N+](=O)[O-])ccc2O)o1	?	10µM	-85.6	79.4µM	?	?	30.1
Cc1ccc(N2C(=O)c3ccc(C(=O)N4CCN(Cc5ccccc5)CC4)cc3C2=O)cc1	–	–	–	–	–	–	·
Cc1nc2ccc(-c3nc4ccc(N)cc4[nH]3)cc2[nH]1	12.6µM	?	–	50.1µM	35.5µM	17.8µM	·	Pol kappa inh-2=?
COc1ccc(NC(=O)/C(C#N)=C/c2ccc(-c3ccc(Cl)c(C(=O)O)c3)o2)cc1	–	22µM	–	–	?	?	·	Pol kappa inh-2=?
Cc1c(C(=O)O)cccc1-c1ccc(C=O)o1	28µM	5µM	–	?	–	?	85
SMILES	POLB inh	Pol eta inh-1	PI5P4K alpha inh	Pol kappa inh-1	FEN1 inhibitor	POLI inh	Pol eta inh-2	others
Cc1ccc(NC(=O)/C(C#N)=C/c2ccc(-c3ccc(Cl)c(C(=O)O)c3)o2)cc1C	–	–	·	?	–	–	·
N#Cc1c(NC(=O)c2ccc(Br)o2)n(-c2ccccc2)c2nc3ccccc3nc12	–	35µM	–	–	–	10µM	·	GALK inh confirm=27µM;Redox cycling=5.3µM;HEK293 tox=–
O=S(=O)(c1ccccc1)N1CCC2(CCN(c3ccc(-c4ccccc4)cc3)CC2)CC1	·	·	·	–	·	·	·
Nc1ccc2nc(-c3ccc(Cl)cc3)[nH]c2c1	–	–	?	–	?	–	·
O=C1NC(=Nc2cccnc2)S/C1=C\c1cccc(F)c1	?	–	–	–	–	–	·
O=C(O)c1sccc1Oc1ccc(NS(=O)(=O)c2ccccc2)cc1	–	–	–	–	–	–	·
CCC(=O)N1CCC(C)(C(=O)NCc2ccc(F)cc2)C1 (stereo unspecified)	·	·	–	·	·	·	·
Cc1nc(SCC(=O)O)c(C#N)c2c1CCCC2	8.91µM	7.94µM	?	?	–	25.1µM	23.9
COc1ccc(CNC(=O)CCS(=O)(=O)c2ccc(Br)cc2)cc1	–	?	–	?	–	?	75.7
CCCC/C=C/[C@H](C)[C@@](C)(COC(=O)c1ccc(Br)cc1)Cc1ccccc1	·	·	·	–	–	–	·
CCN1CCc2c(sc(NC(=O)CSc3ccccc3)c2-c2nc3ccccc3s2)C1	–	–	·	–	–	–	·
O=C(CCC(=O)c1cccs1)NNC(=O)c1ccc(Cl)cc1	·	–	–	–	–	–	·
O=C(O)c1ccc(S(=O)(=O)N[C@H](Cc2ccc(O)cc2)C(=O)O)cc1	·	·	·	·	·	·	33.8
CCN(CC)CCOc1ccc(Br)cc1	–	–	·	–	–	–	·
O=C(N/N=C1\CCCc2oc(C(=O)O)cc21)c1ccccc1	–	–	–	–	–	–	·
CCOC(=O)c1c2c3c(cccc3n(C)c1=O)C(=O)c1ccccc1-2	?	?	–	–	?	?	·
O=C(O)CN1C(=O)/C(=C/c2ccc(-c3cccc(Cl)c3)o2)SC1=S	·	·	·	·	·	·	?	Pol kappa inh-2=33.6
O=C(OCC(=O)N1CCCC1=O)c1nc(Cl)c(Cl)c(Cl)c1Cl	?	56µM	–	?	–	?	?
COc1ccc(Nc2c3c(nc4ccc(NC(=O)/C=C/c5cccc(OC)c5OC)cc24)CCCC3)cc1OC	?	–	·	13µM	–	?	·	Pol kappa inh-2=3.4
